AmpC inh no detg: AmpC beta-lactamase inhibition without detergent; P00811; AmpC nitrocefin hydrolysis, absorbance 480 nm, 0.0001% Triton; Potency, µM (doses to about 57.1 µM), actives largely listed as inhibitors; 0.52% of 330,000 active; note: nearly all actives have a fitted effect of over 20% in size
Target sequence (P00811 whole entry, looked up): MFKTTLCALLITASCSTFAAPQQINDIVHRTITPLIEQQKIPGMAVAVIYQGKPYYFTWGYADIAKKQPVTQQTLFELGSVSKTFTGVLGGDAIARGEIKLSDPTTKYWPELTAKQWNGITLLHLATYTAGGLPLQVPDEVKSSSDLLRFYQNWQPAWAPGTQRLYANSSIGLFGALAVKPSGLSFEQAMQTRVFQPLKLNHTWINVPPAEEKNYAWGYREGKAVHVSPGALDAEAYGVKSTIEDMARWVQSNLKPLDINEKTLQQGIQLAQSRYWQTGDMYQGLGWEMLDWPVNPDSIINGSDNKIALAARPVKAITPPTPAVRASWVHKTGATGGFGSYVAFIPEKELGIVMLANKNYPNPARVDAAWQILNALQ
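AmpC (5.3 nM in the dispensed reagent) in 20 mM phosphate pH 7.0 with 0.01% (detergent screen) or 0.0001% Triton X-100 was preincubated with compounds for 15 min at room temperature. Nitrocefin was then added from an 800 uM solution, and hydrolysis was followed at 480 nm.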
Pf growth 96h: P. falciparum growth inhibition at 96 hours | 6.9% of 320,000 active | Potency, µM (doses to about 28.7 µM), most hits filed as inhibitors | P. falciparum luciferase reporter growth, 96 h
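Readout is luminescence from an integrated firefly luciferase in P. falciparum. Red cells, 2% hematocrit and 0.05% parasitemia final, were cultured with compound through two parasite generations (96 hours) at 37 C, 5% CO2.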
AmpC detergent: blocks E. coli AmpC beta-lactamase in detergent assay | P00811 | AmpC hydrolysis of nitrocefin, absorbance 480 nm, 0.01% Triton | Potency, µM (doses to about 114 µM), hits mostly inhibitors | 0.041% of 370,000 active | AID 485294; note: nearly all actives have a fitted effect of over 25% in size
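20 mM phosphate pH 7.0 + 0.01% (detergent screen) or 0.0001% Triton X-100; 5.3 nM AmpC reagent; cpd preinc 15 min RT; nitrocefin (800 uM stock) to start; A480 q20 s × 4 min; Activity was normalised to no-enzyme and no-compound control wells.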
SARS PLP yeast: blocks SARS-CoV papain-like protease in a yeast assay. S. cerevisiae expressing SARS-CoV PLpro, growth rescue. Potency, µM (doses to about 32.9 µM), usual class: activators. 0.19% of 330,000 active; calls by dose curve; note: nearly all actives have a fitted effect of over 55% in size
Pf growth 48h: P. falciparum growth inhibition at 48 hours (one generation); P. falciparum luciferase growth in erythrocytes, 48 h; Potency, µM (highest dose often 28.7 µM), hits mostly inhibitors; 5.9% of 310,000 active
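Luciferase-expressing parasites in RBCs, 2% Hct / 0.1% parasitemia final; RPMI 1640 + 0.5% Albumax; 37 C, 5% CO2, one generation; luminescence read-out, lower signal = inhibition.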
Sm TGR inh: S. mansoni TGR enzyme inhibition; Q962Y6; purified TGR, DTNB reduction, TNB absorbance 405 nm; Potency, µM (top dose mostly 114 µM), hits mostly inhibitors; 3% of 360,000 active; AID 485364; note: nearly all actives have a fitted effect of over 60% in size
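TGR 20 nM + NADPH 100 uM (dispensed conc.), cpd preinc 15 min RT; start with NADPH (500 uM addition) then DTNB (15 mM addition). Kinetic TNB absorbance, 405 nm filter. Four-parameter Hill fit across titration.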
Numbers stand for hits; - = inactive; ? = inconclusive; . = not tested or not shown; [ ] = dose if it differs, or a comment. Rows were chosen to be rich in hits. Some 12% of all compounds tested hit in one or more screens of this group. Unless noted, calls come from the whole dose curve; as a rule, active = well fitted curve in the direction sought with a large enough effect; inconclusive = small, poorly fitted or top-dose-only effect, or another doubt; inactive = no such curve, though single readings can be large; an effect the other way counts as inactive or inconclusive.

SMILES | AmpC inh no detg | Pf growth 96h | AmpC detergent | SARS PLP yeast | Pf growth 48h | Sm TGR inh
Cc1cccc(NC(=O)CN2C(=O)C3(SCC(=O)N3c3ccccc3)c3ccccc32)c1 (stereo not given) | . | . | - | . | . | -
CCOC(=O)c1c(C)[nH]c(C2=NNC(=Nc3ccccc3)SC2)c1C | - | 3.7µM | - | - | 3.3µM | -
COc1ccc(CC(C#N)(CO)c2nc3ccccc3[nH]2)cc1 (stereo not given) | - | 2.3µM | - | - | ? | -
CC(C)C(C(=O)NC(C)(C)C)N(CCN1CCOCC1)C(=O)CNS(=O)(=O)c1ccccc1 (stereo not given) | - | 1.9µM | - | - | - | -
CCOC(=O)c1ccc(-c2ccc(CO)o2)cc1 | - | - | ? | - | - | 35.5µM
CC(C)(C)n1[nH]c2c3c(ccc2c1=O)C(=O)c1ccccc1C3=O | - | . | - | - | 1.3µM | -
Cc1c(C(=O)N2CCCC2)oc2c1-c1[nH]ncc1CC2 | - | ? | ? | - | - | -
CC1CC(CC(=O)Nc2nc(-c3ccccc3)cs2)C(=O)O1 (stereo not given) | - | -[5.75 µM] | ? | - | -[5.75 µM] | -
Cc1ccc2cccc(NC(=O)COc3ccccc3[N+](=O)[O-])c2n1 | . | . | - | . | . | -
O=C1NN(c2cccc(Br)c2)C(=O)/C1=C\c1ccccc1 | - | - | - | - | - | 50µM
COc1ccc2c(c1)c1c(c(=O)n(-c3ccccc3C)c(=O)n1C)n2C | . | . | - | . | . | -
CC(=O)c1ccc(-c2ccc(C(=O)N3CCCc4ccccc43)o2)cc1 | -[11.4 µM] | - | ? | - | - | ?
CC(=O)c1c(C(C)=O)c(C)n(-c2ccc(C)c(NC(=O)c3ccccc3Cl)c2)c1C | - | 2.9µM | - | - | ? | -
COc1ccccc1CNC(=O)C1CCN(S(=O)(=O)c2ccc(N3CCCC3=O)cc2)CC1 | - | 14.7µM | - | - | 11.7µM | -
CCOC(=O)c1scc(-c2ccc(C)cc2)c1S(=O)(=O)Nc1cc(Cl)ccc1OC | . | . | - | . | . | -
COc1cc(OC)cc(-c2c(-c3cccs3)c3cc(-c4cnc(OC)nc4)ccc3n2C)c1 | - | 3.3µM | - | - | 1.9µM | -
Cc1ccc(NC(=S)NN2CCOCC2)c(C)c1 | - | 15µM | - | - | - | -
OC(CNC1CCCC1)COc1ccc(Cl)cc1 (stereo not given) | - | - | - | - | 15µM | -
COc1ccc(S(=O)(=O)NCCSCc2ccco2)cc1Cl | - | . | ? | - | - | 31.6µM
CC(C)CC(=O)Nc1c2c(nn1-c1ccc(F)cc1)CS(=O)(=O)C2 | - | - | - | - | - | -
N#CC1=C(N)Oc2cc(O)ccc2C1c1cccnc1 (stereo not given) | - | - | - | - | - | -
Cc1cccc(N2CCN(C(=O)c3ccc(NC(=O)c4nsc5ccccc45)cc3)CC2)c1C | . | . | - | . | . | -
CC(CCc1ccccc1)NC(=O)C1CCCN(C(=O)c2cc3sccc3n2C)C1 (stereo not given) | - | - | - | - | . | -
CCOc1cc(S(=O)(=O)N2CCCCC2)ccc1F | - | . | - | - | - | -
Cc1ccc(S(=O)(=O)N(C)CC(=O)N2CC(C)OC(C)C2)cc1 (stereo not given) | - | - | - | ? | - | -
Cc1ccc(Cl)cc1N1CCN(C(=O)c2cc3c(=O)[nH]c4ccccc4c3n2C)CC1 | - | 9.3µM | - | - | ? | -
Cc1cc(NC(=O)CSc2nccn2-c2cccc(C)c2C)no1 | - | 8.3µM | ? | - | ? | -

Source: PubChem BioAssay (National Center for Advancing Translational Sciences (NCATS))
